Source: PubChem (The Scripps Research Institute Molecular Screening Center)
Only some compounds are listed: those with a hit (about 2.8% of all), similar ones and a draw of the others.
PAFAH1B2 FP inh = PAFAH1B2 (human) inhibition; P68402; recombinant PAFAH1B2, FP-rhodamine activity probe, fluorescence polarization; inhibition, % at 3.39 µM; 1.2% of 340,000 active;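 active = inhibition above the mean of all tested compounds plus 3 SD, cut at about 24% in these data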;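 note: 0% = enzyme with DMSO and 100% = wells lacking PAFAH1B2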
PAFAH2 inh = PAFAH2 (human) inhibition | 0.99% of 340,000 active | recombinant PAFAH2, FP-rhodamine activity probe, fluorescence polarization | inhibition, % at 3.39 µM;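 active = inhibition above the mean over all tested compounds plus 3 SD, cut at about 30% in these data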;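 note: inhibitors block probe labeling of enzyme so polarization drops; 0% = enzyme with DMSO and 100% = wells lacking PAFAH2 protein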
Fam108B counter = Fam108B inhibition, counter-screen for RBBP9 inhibitors; recombinant Fam108B, FP-Rh probe fluorescence polarization; inhibition, % at 9.51 µM; 0.33% of 300,000 active; AID 1947;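 active = inhibition above the screen mean inhibition plus 3 SD, computed separately per campaign, cut at about 18% in these data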;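 note: inhibitors lower polarization as less probe binds the enzyme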
PME-1 primary = PME-1 (human) inhibition; inhibition, % at 5.9 µM; Q9Y570; recombinant PME-1, FP-Rh probe fluorescence polarization; 0.53% of 320,000 active; AID 2130;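 active = inhibition above the campaign mean of all compounds plus 3 SD, cut at about 26% in these data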;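 note: competitive labeling of PME-1 active site by serine hydrolase directed probe; 0% = PME-1 with DMSO and 100% = wells lacking PME-1 enzyme; inhibitors block probe labeling so polarization falls and inhibition rises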
pPAFAH FP inh = pPAFAH (human) enzyme inhibition; Q13093; recombinant pPAFAH, FP-rhodamine probe fluorescence polarization; inhibition, % at 3.39 µM; 1.5% of 330,000 active;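 active = inhibition above the mean inhibition across the screen plus 3 SD, cut at about 25% in these data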;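 note: inhibitors block binding of the rhodamine activity-based probe so polarization drops; 0% = enzyme with DMSO and 100% = wells lacking pPAFAH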
Target sequence (Q13093 whole entry, looked up): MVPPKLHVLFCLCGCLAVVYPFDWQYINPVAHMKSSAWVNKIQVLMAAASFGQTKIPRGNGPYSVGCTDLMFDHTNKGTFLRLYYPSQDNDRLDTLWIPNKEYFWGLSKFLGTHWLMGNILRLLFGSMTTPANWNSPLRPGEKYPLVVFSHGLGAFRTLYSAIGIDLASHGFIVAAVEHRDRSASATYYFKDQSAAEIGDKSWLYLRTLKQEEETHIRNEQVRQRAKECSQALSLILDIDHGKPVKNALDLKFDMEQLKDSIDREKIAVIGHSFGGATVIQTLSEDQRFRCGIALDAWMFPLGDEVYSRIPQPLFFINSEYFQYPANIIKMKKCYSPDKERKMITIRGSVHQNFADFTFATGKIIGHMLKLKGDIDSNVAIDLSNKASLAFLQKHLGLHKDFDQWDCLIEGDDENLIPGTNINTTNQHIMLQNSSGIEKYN
PAFAH1B3 FP inh = inhibitors of human PAFAH1B3; Q15102; recombinant PAFAH1B3, FP-rhodamine probe, fluorescence polarization; inhibition, % at 3.39 µM; 0.28% of 340,000 active; AID 492972;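 active = inhibition above the screen-wide average of all tested compounds plus 3 SD, cut at about 25% in these data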;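 note: 0% = enzyme with DMSO only and 100% = wells lacking PAFAH1B3 protein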
PAFAH2 FP conf = PAFAH2 (human) inhibition, confirmed; shares compounds with PAFAH2 inh; recombinant PAFAH2, FP-rhodamine activity probe, fluorescence polarization; inhibition, % at 3.39 µM; 65% of 2,300 active; AID 493030;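 active = mean inhibition over three repeats above a set limit taken from the earlier primary screen, cut at about 30% in these data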;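 note: inhibitor blocks binding of rhodamine activity probe so polarization falls; 0% = enzyme with DMSO and 100% = wells lacking PAFAH2 protein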
* hit, by the source's call; nt = not tested or not shown.

SMILES	PAFAH1B2 FP inh	PAFAH2 inh	Fam108B counter	PME-1 primary	pPAFAH FP inh	PAFAH1B3 FP inh	PAFAH2 FP conf
O=C(COC(=O)c1ccc(NC(=O)C2CC=CCC2C(=O)O)cc1)c1ccccc1 (configuration not stated)	8	31*	3	-1	-1	7	31*
NC(=O)Nc1ccc(C(=O)OCC(=O)Nc2ccc([N+](=O)[O-])cc2C(F)(F)F)cc1	2	66*	-2	-11	-6	-5	66*
CC(=O)c1cccc(NC(=O)COC(=O)c2ccc3c(c2)OCO3)c1	-4	74*	nt	-2	1	-3	71*
O=C(COC(=O)c1ccc(F)cc1)NCCc1ccc(F)cc1	2	36*	7	-2	10	1	17
COc1cc(/C=C/C(=O)OCC(=O)NCc2ccco2)ccc1OCC#N	2	44*	3	8	5	14	37*
CSc1cc(C)c(OCC(=O)Nc2c(C)nn(C)c2C)c(C)c1	1	2	2	2	-2	5	nt
Cc1[nH]c2ccccc2c1C(C#N)(C#N)C1C(=O)c2ccccc2C1=O	9	31*	12	1	13	8	28
O=C(COC(=O)c1ccc(O)cc1)Nc1cccc(S(=O)(=O)N2CCCCC2)c1	-1	52*	-8	-14	6	-6	55*
Cc1cc(NC(=O)CSc2ncnc3sccc23)no1	3	-2	-1	-1	-2	1	nt
O=C(O)C1CSC(c2ccco2)N1 (configuration not stated)	4	32*	2	0	1	9	5
Nc1nnnn1-c1cccc([N+](=O)[O-])c1	5	3	nt	nt	nt	3	nt
Cc1ccc(C(=O)COC(=O)c2cccc(O)c2)s1	8	10	nt	nt	nt	0	nt
Cc1ccc(S(=O)(=O)N/N=C/c2c(F)cccc2Cl)cc1	-1	8	1	-11	-5	3	nt
FC(F)(F)c1ccc(Oc2ccc(Cl)cc2Br)nc1	0	4	-3	-3	-4	6	nt
COC(=O)CCC(=O)OC1(C)C(=O)C=C2C=C3CCCN3C=C2C1=O (configuration not stated)	9	11	9	1	17	9	nt
C[C@H](NC(=O)c1ccco1)C(=O)NCCc1ccc(S(N)(=O)=O)cc1	4	14	-1	1	3	10	nt
Cc1ccc(-n2c(C)cc(=O)cc2C)c(C)c1	2	4	-3	1	5	0	nt
CCOc1ccc(NC(=O)COC(=O)c2ccc3c(c2)OCCO3)cc1	-2	60*	nt	3	10	4	54*
CC(C)(C)C(=O)O/N=C1\CCS(=O)(=O)c2sccc21	6	41*	4	4	2	-8	34*
CC1CCC(NC(=O)c2nc(Cn3ccc([N+](=O)[O-])n3)no2)CC1 (configuration not stated)	8	-11	1	-4	4	8	nt
CC(=O)Nc1ccc(C(=O)OCc2ccc(Cl)c(Cl)c2)cc1	5	61*	-4	-13	1	4	63*
CCOc1ccc(NC(=O)CN2C(=O)NC(C)(c3ccc4c(c3)OCCCO4)C2=O)cc1OCC (configuration not stated)	-3	-6	nt	nt	nt	-3	nt
COc1ccccc1C/C(N)=N/OC(=O)/C=C/c1ccccc1	-1	69*	3	-3	3	13	72*
Nc1ccc(S(=O)(=O)Nc2nccs2)cc1N=Nc1ccccc1[N+](=O)[O-]	14	54*	nt	nt	nt	21	37*
O=C(COC(=O)c1ccc2ncsc2c1)Nc1ccccc1Cl	3	59*	nt	nt	-2	10	44*
CCN(CC)S(=O)(=O)c1ccc2c(c1)nc(CCC(=O)OCC(=O)Nc1c(F)cccc1F)n2C	9	49*	-1	0	9	-5	46*
